From PubChem BioAssay (NCI)
This is part of a sample that, as a whole, favours compounds with a hit. Of some 83,000 tested, about 20% had one in any assay.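 In brief: 96-well plates, 48 h treatment, single concentration, percent growth endpoint.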 Unmarked numbers belong to inactive results. Calls of active or inactive are those of the source. The calls were made as follows: active = growth percent below 10; inactive = the rest.

Assays:
Assay in all cases: NCI-60 one-dose screen, 48 h (100 = growth as untreated, 0 = no growth, -100 = all killed)
Conditions in all cases: 10 µM unless noted
[1] = system: SR leukemia
[2] = system: RPMI-8226 leukemia
[3] = system: OVCAR-8 ovarian
[4] = system: OVCAR-5 ovarian
[5] = system: OVCAR-4 ovarian
[6] = system: SK-OV-3 ovarian
[7] = system: IGROV1 ovarian
[8] = system: OVCAR-3 ovarian
[9] = system: HS 578T breast
[10] = system: NCI/ADR-RES ovarian

Row | Compound | growth [1] | growth [2] | growth [3] | growth [4] | growth [5] | growth [6] | growth [7] | growth [8] | growth [9] | growth [10]
1 | Cc1nc2ccccc2c(/C=C/c2ccccc2)c1C(=O)/C=C/c1ccccc1 | 12.3% | 8.21% (active) | 10.4% | 6.51% (active) | 38.5% | 68.1% | 18.5% | 3.37% (active) | 41.9% | 7.26% (active)
2 | N=C(N)c1ccc(-c2ccc(-c3ccccc3)s2)cc1 | 7.19% (active) | -4.15% (active) | 38.1% | 61.4% | 45.8% | 85.2% | 60.2% | 53.7% | 87.8% | 89.2%
3 | CCCCCCCCCCCCCCCCCC1=NC(C)(C)CN1CC(C)O (stereo not given) | -13.6% (active) | 78.8% | 46.5% | 89.4% | 94.4% | 80.9% | 66.1% | 46.6% | 107% | 69.9%
4 | COC(=O)N1CC(Oc2ccccn2)C2CC1c1ccccc1O2 (stereo not given) | 94.8% | 85.6% | 98.7% | 107% | 103% | 103% | 120% | 110% | 86% | 98.5%
5 | Cc1ccc(-c2nc(/C=C3/C(=O)Nc4ccc(F)cc43)c3ccccn23)cc1 | 58% | 89.7% | 69.6% | 69.2% | 63.4% | 98% | 55% | 110% | 99.2% | 85.3%
6 | Cc1ccc(/C=C(\C#N)n2nnc3cc(F)c(F)cc32)cc1 | 7.33% (active) | 4.53% (active) | 6.79% (active) | -4.62% (active) | 46% | 53.6% | 2.76% (active) | 7.86% (active) | 36.1% | 12.9%
7 | COc1ccc(/C=C/c2c(C(=O)/C=C/c3ccccc3)c(C)nc3ccccc23)cc1 | 10.7% | 0.598% (active) | 0.97% (active) | -29.3% (active) | 37.2% | 63.6% | 6.06% (active) | -22.4% (active) | 38.2% | 3.63% (active)
8 | c1nc2ccc(-c3cc4ccc5[nH]ncc5c4c4c3CCCC4)cc2[nH]1 | 8.69% (active) | 58.1% | 78.5% | 69.3% | 88% | 50.2% | 36% | 89.5% | 65.2% | 110%
9 | O=C(C1CCCCC1)[C@@H]1[C@]2(C(=O)NC3CCCCC32)[C@@H]2CCCN2[C@@]12C(=O)NC1CCC(Cl)CC12 (stereo not given in full) | -68.6% [100 µM] (active) | -33.6% [100 µM] (active) | -64.3% [100 µM] (active) | -89.5% [100 µM] (active) | -79.6% [100 µM] (active) | -94.1% [100 µM] (active) | -70.3% [100 µM] (active) | -91.9% [100 µM] (active) | -43.6% [100 µM] (active) | -68.2% [100 µM] (active)
10 | [2H]C([2H])([2H])Oc1ccc(F)cc1/C=C/C(=O)/C=C(O)/C=C/c1cc(F)ccc1OC([2H])([2H])[2H] | 69.4% | 90% | 88.8% | 111% | 84.3% | 104% | 105% | 95.6% | 104% | 89.9%
11 | Cc1ccc2c(-c3nnc(N)s3)cc(=O)oc2c1C | 110% | 91.2% | 96.1% | 114% | 100% | 109% | 98.5% | 110% | 95.6% | 102%
12 | FC(F)(F)Oc1cccc(-c2cnc3ccc(-c4ccncc4)nn23)c1 | 4.36% (active) | 15.9% | 14.3% | 16.5% | 47% | -19.3% (active) | 12.1% | 8.85% (active) | 23.4% | 11.6%
13 | C=C(c1ccc(OC)c(/C=C/C(=O)c2ccc3c(c2)OCO3)c1)c1cc(OC)c(OC)c(OC)c1 | 6.41% (active) | 11.7% | 6.09% (active) | 36.6% | 38.9% | 27.4% | 35.2% | 1.16% (active) | 40.8% | 5.57% (active)
14 | CCN1C(=O)N(CC)C2C1NN=c1s/c(=C\c3ccc(C(F)(F)F)cc3)c(=O)n12 (stereo not given) | 12.2% | 9.95% (active) | -2.79% (active) | 26.7% | 46% | 36.5% | 18.7% | 3.24% (active) | 18.4% | 2.84% (active)
15 | COc1cc(OC)cc(-c2ccc(-c3ccc(C(=N)N)o3)o2)c1 | -17.3% (active) | 20.6% | 64.3% | 83.5% | 85.5% | 88.2% | 58.1% | 25.7% | 78% | 68.9%
16 | CN(C)CCCC1(c2ccc(F)cc2)OCc2cc(-c3ccc4cc[nH]c4c3)ccc21 (stereo not given) | -2.82% (active) | 36.7% | 57.9% | 84.4% | 44.4% | 90.2% | 23% | 45.6% | 54.6% | 56.8%
17 | O=C(N/N=C\c1ccccc1S(=O)(=O)O)N/N=C/c1ccccc1S(=O)(=O)O | 90.3% | 94.6% | 100% | 97.1% | 109% | 108% | 109% | 108% | 93.9% | 103%
18 | Cc1ccc(C(=O)Nc2cccc(C#Cc3cccc4[nH]nc(N)c34)c2)cc1C(F)(F)F | 69.3% | 66.9% | 72.1% | 59.9% | 66.6% | 84.3% | 17.9% | 82.7% | 47.4% | 74.1%
19 | Cc1cccc(-c2nc(Nc3ccc4ncsc4c3)c3ccccc3n2)n1 | 69.2% | 30.6% | 53.4% | 97.7% | 30.7% | 113% | 16.6% | 10.1% | 116% | 86.9%
20 | CNCc1cccc2c1OCCOCCOCCNS(=O)(=O)c1ccc(cc1)-c1cnc(N)c(n1)C(=O)N2 | 3.81% (active) | 65.6% | 28% | 56.3% | 50.4% | 27.9% | 24.8% | 2.52% (active) | 48.7% | 108%
21 | O=C1/C(=C\c2ccccn2)c2ccccc2N1c1c(Cl)cccc1Cl | -4.3% (active) | -12.5% (active) | 4.47% (active) | 122% | 3.21% (active) | 27.4% | 8.25% (active) | 27.4% | 22.9% | -26.7% (active)
22 | CCCCNC(=O)Oc1ccc(/C(=C(/C)Cc2ccc(OC)cc2)c2ccc(OCCN3CCCCC3)cc2)cc1 | -40.5% (active) | 32.3% | 84.7% | 84.5% | 69.3% | 95.5% | 84.5% | 77.1% | 72.9% | 81.9%
23 | Cc1ccc(CNc2ccc3nc(CCC(C)C)[nH]c3c2)cc1 | 85.9% | 87.4% | 89.9% | 101% | 85.1% | 100% | 77.4% | 88.9% | 96.3% | 89.6%
24 | COc1ccc2c(c1)c(-c1nc(-c3c[nH]c4ncccc34)cs1)cn2CCO | 37.8% | 39.9% | 56.2% | 68.2% | 42.1% | 30% | 43.4% | 78.7% | 33.5% | 76%
25 | C/C(=N\O)c1ccc(NC(=O)CSc2nnc(-c3cc(-c4ccc(S(C)(=O)=O)cc4)nc4ccccc34)n2-c2ccccc2)cc1 | 62.4% | 48.2% | 82.6% | 97.3% | 98.7% | 115% | 80.9% | 102% | 73.4% | 96.8%
26 | N#CSc1c[nH]c2cccc(/C=C/C(=O)/C=C(O)/C=C/c3cccc4[nH]cc(SC#N)c34)c12 | 0.385% (active) | -28.9% (active) | -34.2% (active) | -69.6% (active) | -20.1% (active) | -24% (active) | -37.4% (active) | -17.6% (active) | 22.8% | 39.9%
27 | COc1cc(/C=C2\CN(S(=O)(=O)c3ccccc3)C/C(=C\c3cc(CN4CCCCC4)c(O)c(OC)c3)C2=O)cc(CN2CCCCC2)c1O | -18.6% (active) | -34.9% (active) | -25% (active) | -66.6% (active) | -69.8% (active) | 108% | -51.8% (active) | -86.9% (active) | 0.476% (active) | 5.04% (active)
